Experimental data as given in PubChem BioAssay AID1159580 (chemical genetic matrix, 2015).
“And” between values parts separate entries of the source, which are not always exact repeats. Equal values may be shown once. Out of some 5,500 compounds screened, about 2,000 (36%) were called active. About 18% were inconclusive and are not listed. Cut-off read from the data, not from the text of the source: active = normalized growth mostly below about 0.91 (no sharp cut-off); inconclusive = no clear call, values can overlap the other calls; inactive = mostly above about 0.92. Some of the results follow.

Assay: chemical genetic growth profiling, strain panel (AID 1159580);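 note: tested at 20 µM; growth read once vehicle control cultures reached saturation at 30 °C; 1 = growth at the plate median or of vehicle wells; lower values mean less growth of the strain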
Settings: S. cerevisiae deletion strains, growth OD

Measured: normalized growth

CC(=O)OCC(=O)[C@@]1(O)CCC2C3C[C@H](C)C4=CC(=O)C=CC4(C)C3[C@@H](O)CC21C (stereo partly specified)
inactive: locus YAL013W, strain DEP1, hits give low values 1.01 | locus YAL021C, strain ccr4, hits give low values 1.03 | locus YAL026C, strain drs2, hits give low values 1.03 | locus YAL030W, strain snc1, hits give low values 1.01 | locus YBL061C, strain skt5, hits give low values 1.01 | locus YBR009C, strain hhf1, hits give low values 0.985 | locus YBR021W, strain FUR4, hits give low values 0.968 | locus YBR023C, strain chs3, hits give low values 1.02 | locus YBR171W, strain sec66, hits give low values 1.03 | locus YBR229C, strain ROT2, hits give low values 1.01 | locus YBR231C, strain swc5, hits give low values 1.01 | locus YBR279W, strain paf1, hits give low values 1.01 | locus YCL011C, strain gbp2, hits give low values 1.02 | locus YCL016C, strain dcc1, hits give low values 1.01 | locus YCL029C, strain bik1, hits give low values 1.01 | locus YCL061C, strain MRC1, hits give low values 1.03 | locus YCL069W, strain vba3, hits give low values 1.03 | locus YCR088W, strain abp1, hits give low values 1.02 | locus YDL005C, strain med2, hits give low values 1.01 | locus YDL035C, strain GPR1, hits give low values 1.01 | locus YDL040C, strain nat1, hits give low values 1.01 | locus YDL074C, strain BRE1, hits give low values 0.994 | locus YDL101C, strain DUN1, hits give low values 1.01 | locus YDL134C, strain PPH21, hits give low values 1.01 | locus YDL185W, strain tfp1, hits give low values 1.01 | locus YDL192W, strain arf1, hits give low values 1 | locus YDR001C, strain nth1, hits give low values 1.01 | locus YDR069C, strain doa4, hits give low values 1.02 | locus YDR101C, strain arx1, hits give low values 1 | locus YDR137W, strain rgp1, hits give low values 1.03 | locus YDR150W, strain NUM1, hits give low values 1.01 | locus YDR159W, strain sac3, hits give low values 0.995 | locus YDR162C, strain NBP2, hits give low values 0.992 | locus YDR195W, strain ref2 1.01 | locus YDR297W, strain sur2, hits give low values 0.994 | locus YDR318W, strain mcm21, hits give low values 1.01 | locus YDR334W, strain swr1, hits give low values 1.02 | locus YDR335W, strain msn5, hits give low values 1.02 | locus YDR388W, hits give low values 1.01 | locus YDR392W, strain spt3, hits give low values 1.03 | locus YDR502C, strain sam2, hits give low values 0.989 | locus YEL003W, strain gim4, hits give low values 1.02 | locus YEL037C, strain rad23, hits give low values 1.02 | locus YEL061C, strain CIN8 (second series), hits give low values 1.02 | locus YEL061C, strain CIN8, hits give low values 1.01 | locus YER015W, strain faa2, hits give low values 1.01 | locus YER016W, strain bim1, hits give low values 1.03 | locus YER110C, hits give low values 1.01 | locus YER111C, strain swi4, hits give low values 1.02 | locus YER155C, strain BEM2 (second series), hits give low values 1.05 | locus YER155C, strain BEM2, hits give low values 1.01 | locus YER167W, strain BCK2, hits give low values 1.01 | locus YFR010W, strain ubp6, hits give low values 0.996 | locus YGL078C, strain dbp3, hits give low values 1 | locus YGL086W, strain mad1, hits give low values 1.02 | locus YGL167C, strain pmr1, hits give low values 1.02 | locus YGL173C, strain kem1, hits give low values 1.03 | locus YGL227W, strain vid30, hits give low values 1.02 | locus YGL240W, strain doc1, hits give low values 1 | locus YGL248W, strain PDE1, hits give low values 1 | locus YGL253W, strain hxk2, hits give low values 1.01 | locus YGR078C, strain PAC10, hits give low values 0.996 | locus YGR135W, strain pre9, hits give low values 0.982 | locus YGR229C, strain SMI1, hits give low values 1 | locus YGR252W, strain gcn5, hits give low values 1.03 | locus YHR013C, strain ard1, hits give low values 1.03 | locus YHR027C, strain rpn1, hits give low values 1.01 | locus YHR030C, strain SLT2, hits give low values 1.01 | locus YHR079C, strain IRE1 (second series), hits give low values 1.01 | locus YHR079C, strain IRE1, hits give low values 1.02 | locus YHR094C, strain hxt1, hits give low values 1.01 | locus YHR129C, strain ARP1, hits give low values 1.02 | locus YHR142W, strain chs7, hits give low values 1.01 | locus YHR200W, strain rpn10, hits give low values 1 | locus YIL066C, strain RNR3, hits give low values 1.02 | locus YIL073C, strain SPO22, hits give low values 1.03 | locus YIL125W, strain kgd1, hits give low values 1.01 | locus YIR030C, strain dcg1, hits give low values 0.997 | locus YJL092W, strain hpr5, hits give low values 1.02 | locus YJL095W, strain BCK1 (second series), hits give low values 1.01 | locus YJL095W, strain BCK1, hits give low values 1.01 and 1.02 | locus YJL115W, strain asf1, hits give low values 1.02 | locus YJL129C, strain trk1, hits give low values 1.02 | locus YJL134W, strain LCB3, hits give low values 1 | locus YJL154C, strain vps35, hits give low values 1.02 | locus YJL164C, strain tpk1, hits give low values 1.01 | locus YJL166W, strain qcr8, hits give low values 1.01 | locus YJL168C, strain set2, hits give low values 1.01 | locus YJL187C, strain SWE1 (second series), hits give low values 1.02 | locus YJR043C, strain POL32, hits give low values 0.999 | locus YJR066W, strain TOR1, hits give low values 0.99
